HPGD inh: qHTS Assay for Inhibitors of HPGD (15-Hydroxyprostaglandin Dehydrogenase). 150,000 compounds, 4.3% hits. 15-hydroxyprostaglandin dehydrogenase [NAD(+)] (Homo sapiens), P15428. AID 894, 2007. purified HPGD, NADH fluorescence kinetic, PGE2 substrate. Potency, µM, for inactives: at the highest dose activity change, negative = inhibition, hits mostly inhibitors; also: potency is read from the fitted curve at half-maximal effect
Target sequence (P15428 whole entry, looked up): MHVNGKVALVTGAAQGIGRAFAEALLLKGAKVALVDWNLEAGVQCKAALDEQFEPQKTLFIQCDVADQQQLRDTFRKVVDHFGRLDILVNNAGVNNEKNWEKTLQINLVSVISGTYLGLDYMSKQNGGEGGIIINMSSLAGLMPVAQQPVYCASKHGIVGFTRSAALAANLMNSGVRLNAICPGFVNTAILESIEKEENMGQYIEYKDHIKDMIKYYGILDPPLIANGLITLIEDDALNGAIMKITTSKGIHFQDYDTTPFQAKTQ
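NADH formation kinetics: reaction with 30 uM PGE2 and 1 mM NAD+ (final), 20 nM enzyme, Tris-HCl pH 8 with Tween 20, after 15 min compound preincubation at room temperature. Fluorescence change, last versus first of five reads.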
ALDH1A1 block: qHTS Assay for Inhibitors of Aldehyde Dehydrogenase 1 (ALDH1A1). Aldehyde dehydrogenase 1A1 (Homo sapiens), P00352. Purified ALDH1A1, NADH fluorescence, propionaldehyde substrate. Potency, µM (doses to about 75.3 µM), for inactives: at the highest dose activity, negative = inhibition, most hits filed as inhibitors. 220,000 compounds, 7.3% hits. AID 1030, 2008;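 also: potency is read from the fitted curve at half-maximal effect; plate controls were no enzyme wells and a reference inhibitor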
IMPase inh: qHTS Assay for Identifying the Cell-Membrane Permeable IMPase Inhibitors | CHO-M1 cells, IP1 accumulation, HTRF TR-FRET ratio | inhibition (IP1 accumulation), % at 46.1 µM | 120,000 tested, under 10 active; active = well fitted curve in the direction sought with a large enough effect in the signal ratio, not every such curve was filed as active; inconclusive = small, poorly fitted or top-dose-only effect, or a change in a side signal; inactive = no such curve, though single readings can be large or run the other way; the % refers to the signal ratio;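 also: cells stimulated with carbachol in lithium chloride buffer; plate controls were DMSO basal wells for no effect and reference inhibitor wells for full effect; higher means more IMPase inhibition seen as more IP1 and lower FRET ratio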
Target sequence (P97697 whole entry, looked up): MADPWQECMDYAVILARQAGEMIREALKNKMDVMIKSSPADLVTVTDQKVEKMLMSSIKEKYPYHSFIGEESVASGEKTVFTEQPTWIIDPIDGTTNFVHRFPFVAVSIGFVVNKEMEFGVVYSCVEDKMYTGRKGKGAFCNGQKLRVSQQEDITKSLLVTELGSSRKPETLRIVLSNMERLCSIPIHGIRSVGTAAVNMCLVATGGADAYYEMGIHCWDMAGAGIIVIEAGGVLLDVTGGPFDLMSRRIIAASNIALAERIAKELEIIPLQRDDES
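Elevated IP1 in lysates lowers TR-FRET signal (665/620 ratio and 620 channel reported). Cells were CHO-M1, given carbachol (50 uM as added) plus 50mM LiCl, pH 7.4, 30 min, 37C; compounds titrated up to 46 uM; AC50 by Hill equation.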
The depositor's hits bear a star; ? = inconclusive; . = no result shown; [ ] = dose if it differs, or a comment. A selection: hits, their analogues and other compounds. The true share with any hit is near 9%. Unless noted, calls follow the shape of the dose curve; as a rule, active = well fitted inhibition curve with a large enough effect (not every such curve was filed as active); inconclusive = small, poorly fitted or top-dose-only effect, or another doubt; inactive = no such curve, though single readings can be large or run the other way. Unless noted, % is scaled to controls: 0 for no effect and ±100 for the full control effect.

SMILES	HPGD inh	ALDH1A1 block	IMPase inh
CC(NC(=O)c1ccccc1)c1ccc(Br)cc1 (stereo not drawn)	.	1%	.
Cc1cc(C)cc(-c2nnc(SCC(=O)c3ccc4c(c3)OCCO4)o2)c1	-5%	-2%	2[0.369 µM]
Cc1cccc(NC(=O)CSc2ncc(-c3ccc(Br)cc3)[nH]2)c1	.	.	0
O=C(Cn1cc(C(F)(F)F)ccc1=O)N1CCN(S(=O)(=O)c2ccccc2)CC1	-12%	6%	?
CCCN=Cc1c(CCC)[nH]n(-c2nc3ccccc3s2)c1=O	-23%	14µM*	10
Brc1ccc(-c2nnc3n2CCCCC3)cc1	7.1µM*	13µM*	4
CCC1CCCCN1C(=O)CSc1nc(-c2ccc(OC)c(OC)c2)cc(C(F)(F)F)n1 (stereo not drawn)	.	.	-6
CN1CCN(CCCCOc2ccccc2C=O)CC1	.	22µM*	.
COc1ccc(CC2(C)OC(c3ccc([N+](=O)[O-])cc3)=NN2C(C)=O)cc1 (stereo not drawn)	.	0%	.
Cc1cc(C(F)F)nn1CC(=O)NCc1ccccc1F	-11%	-9%	-12
CNS(=O)(=O)c1cccc2cccnc12	-10%	14%	-1
O=[n+]1c2c(n([O-])c3cc(F)c(F)cc31)CCCC2	18µM*	?	-13
Cc1ccc(-c2nnn(CC(=O)N(Cc3cccs3)C(C(=O)NCC3CCCO3)c3ccco3)n2)o1 (stereo not drawn)	.	-2%	.
CN(Cc1ccccc1)S(=O)(=O)c1ccc(NS(=O)(=O)Cc2ccccc2)cc1	-23%	?	8
COC(=O)C(C)Sc1nc2c(c(=O)n1-c1ccccc1)SCC2 (stereo not drawn)	-8%	3.2µM*	0
CC(C)[C@@H](CC(=O)N[C@@H]1CCCC[C@H]1C(=O)N[C@H](CC(=O)N[C@@H](CCC(=O)O)CC(=O)O)Cc1c[nH]c2ccccc12)NC(=O)C[C@H](Cc1c[nH]c2ccccc12)NC(=O)[C@@H]1CNCC[C@H]1N	-5%	-4%	.
NC(N)=N/N=C\c1ccc(C2CCNCC2)cc1	-2%	-3%[13.5 µM]	.
CC(=O)O[C@]12CC[N@+]3(C)CCCC[C@@H]3[C-]1Nc1ccccc12	-4%	7%[13.5 µM]	.
COc1ccc(S(=O)(=O)NCC2CCCN(CC(C)(C)C)C2)cc1 (stereo not drawn)	.	20µM*	.
CC(C)C[C@H](NC(=O)N1CCCCCC1)C(=O)N[C@H](Cc1cn(C)c2ccccc12)C(=O)N[C@H](Cc1ccccn1)C(=O)O	-2%	-12%	1
CC(=O)c1cc(NC(=O)c2ccc(C)cc2)c(=O)oc1/C=C/N(C)C	-9%	?	24
CC1Cc2ccccc2N1C(=O)c1ccc(N2CCCCC2)c([N+](=O)[O-])c1 (stereo not drawn)	-19%	22µM*	5
OCCC1CN(Cc2cccn2-c2ncccn2)CCN1CCc1ccccc1 (stereo not drawn)	.	1%	.
Cc1ccnc(NS(=O)(=O)c2ccc(NC(=O)c3ccc([N+](=O)[O-])s3)cc2)n1	.	-9%	.
NNC(=O)c1ccc(COc2cccc3cccnc23)cc1	.	14µM*	.
SMILES	HPGD inh	ALDH1A1 block	IMPase inh
O=S(=O)(NCCOCC(F)(F)F)c1ccc2oc3ccccc3c2c1	?	8.9µM*	8
COc1ccc(NC(=O)N2CC3(CCN(S(=O)(=O)c4ccccc4)CC3)C2)cc1	-1%	4%	.
O=C1C[C@H]2C(=O)[C@@H]1[C@@H](C(=O)O)[C@H]2C(=O)O	-6%	8%[13.5 µM]	.
CCSc1nnc(-c2cccnc2)n1Cc1ccco1	2%	-3%	-3
Cc1ccc(C(=O)Nc2ccc3c(c2)OCO3)o1	-13%	-8%	2
CCOc1ccccc1-n1c(SCC(N)=O)nnc1-c1ccco1	-14%	25µM*	-8
Cc1ccc(-n2c(CCC(=O)O)ccc2-c2cccs2)cc1	-20%	?	-2
NS(=O)(=O)c1ccc(N=Nc2ncccc2O)cc1	-13%	8%[13.5 µM]	.
CC(C)(C)c1ccc(C(=O)NC2(C(F)(F)F)NC(=O)N(CCc3ccccc3)C2=O)cc1 (stereo not drawn)	.	.	9
COC(=O)C1CCN(Cc2ccc(C)cc2)CC1	2%	6%	2
CCCOc1ccc(C(=O)CCC(=O)OCC(=O)Nc2cc(C)on2)cc1	-5%	7%	-6
Cc1ccc(N(CC(=O)O)S(C)(=O)=O)cc1	.	11%	.
CC(C)=CC(=O)Nc1ccc(S(=O)(=O)Nc2ccccn2)cc1	.	-3%	.
CCN(CC)C(=O)Oc1ccc2c(=O)c(-c3ccc(OC)cc3)c(C)oc2c1	-14%	14µM*	-8
CCOc1ccc(C(=O)C2CCN(CC(=O)Nc3ccccc3N3CCOCC3)CC2)cc1	-25%	25µM*	15
Cc1ccc(NC(=O)CN(C)C(=O)CSc2nc3ccccc3c(=O)n2Cc2ccco2)cc1	.	4%	9
CC(=O)Nc1ccc(S(=O)(=O)Nc2nc3ccccc3nc2Nc2ccccc2)cc1	-18%	-10%	.
CC/C(=N/Nc1cccc(Cl)c1)c1cnnc(SC)n1	-4%	10%	.
O=C(Nc1ccccc1C(F)(F)F)Nc1cccc2ccccc12	-23%	-1%	-1
COc1ccc(O)c(/C=c2/sc3nc4cc(C)c(C)cc4n3c2=O)c1	7.9µM*	?	10
CC(=O)O[C@H](C(=O)O[C@@H]1C[C@@H](CCC[C@H]2O[C@H](C(=O)OC(C)C)CC[C@@H]2C)O[C@@H](CC#N)C1)c1ccccc1	-10%	-5%	.
CCOC(=O)c1cccc(NS(=O)(=O)c2cnc[nH]2)c1	-17%	3%	2
O=C(O)C1CCC(N2C(=O)C3C4CCC(C4)C3C2=O)CC1 (stereo not drawn)	.	14%	.
O=C(c1ccc(Cl)cc1[N+](=O)[O-])N1CCOCC1	.	-4%	.
Clc1cccc(CN2CCN(Cc3nc(CCc4ccccc4)no3)CC2)c1	.	-2%	.
SMILES	HPGD inh	ALDH1A1 block	IMPase inh
CCOC(=O)[C@H](CCc1ccccc1)N[C@@H](C)C(=O)N1[C@H](C(=O)O)C[C@H]2CCCC[C@@H]21	-4%	-1%	.
Cc1nnc(N2CCOCC2)c2nn(-c3cccc(Cl)c3)c(C)c12	-11%	-5%	.
Cc1ccccc1N1CCN(Cc2nc(Cc3ccccc3)no2)CC1	.	-5%	.
COc1ccc(NC(=O)c2ccccc2NC(=O)NC2CCCCC2)cc1	2%	?	2
CCC(=O)c1c[nH]c(C(=O)NCCc2ccccn2)c1	-3%	7%	1
COc1ccc([N+](=O)[O-])cc1NC(=S)Nc1ccccc1	-28%	?	8
CC(C)N(Cc1nccn1C)C(=O)CC1C(=O)NCCN1Cc1ccccc1C(F)(F)F (stereo not drawn)	.	40µM*	.
COCCN=C1Sc2nc3ccc(C)cc3cc2CN1Cc1ccco1	-20%	25µM*	-5
Cc1cc2c(nc1C)CCCCN2C[C@H](O)CN1CCCc2nc(-c3ccc(Br)cc3)ccc21	.	-1%[13.5 µM]	.
CCOC(=O)/C=C/C(=O)Nc1ccc(S(=O)(=O)Nc2c(C)cc(C)cc2C)cc1	-5%	13µM*	.
Cc1ccc(S(=O)(=O)N(CCO)c2cc3c(s2)CCCC3)cc1	-15%	?	4
CC(=O)Nc1ccc(S(=O)(=O)Nc2nc3ccc([N+](=O)[O-])cc3s2)cc1	.	14µM*	.
Cc1ccc(S(=O)(=O)/N=C(/NC(=S)Nc2ccccc2)c2ccccc2)cc1	-26%	?	6
CC(=O)N1CCC2(CC1)CCN(c1ccccc1)CC2	2%	4%	.
